The source of these data is PubChem BioAssay (NCATS).

Assay [1] in a line: qHTS profiling of the MIPE4 collection as inhibitors of Plasmodium falciparum (3D7) proliferation (AID 743344).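 Note: scaled between DMSO vehicle wells and 0.29 µM artemisinin as full inhibition.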 Conditions: P. falciparum 3D7 in erythrocytes, SYBR Green DNA fluorescence, 72 h; at 28.5 µM unless noted. A digest of the protocol: (§1)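 Erythrocytes infected with P. falciparum (0.3% parasitemia, 2.5% hematocrit) incubated with compounds 72 h at 37 C, 5% CO2. Lysis with saponin/Triton buffer containing SYBR Green I, overnight at room temperature in the dark; DNA fluorescence (485/535 nm) normalised to 0.29 uM artemisinin and DMSO.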
In general terms: Quantitative high-throughput screening tests each substance at several concentrations.

Assay [2] is described as follows: qHTS profiling of the MIPE4 collection as inhibitors of Plasmodium falciparum (DD2) proliferation (AID 743345). Conditions: P. falciparum Dd2 in erythrocytes, SYBR Green DNA, 72 h; at 28.5 µM unless noted. Put shortly: as §1
Assay [3] can be described thus: qHTS profiling of the MIPE4 collection as inhibitors of Plasmodium falciparum (DD2) proliferation (Rep 2) (AID 743346). To be noted: P. falciparum Dd2 in erythrocytes, SYBR Green DNA, 72 h; at 28.5 µM unless noted. Put shortly:
as §1

The nature of assay [4]: High-throughput drug toxicity screening in the BPDCN cell line Gen2.2 (AID 1224824).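 Note: cells exposed to compounds for 48 h before reading.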 Conditions: Gen2.2 BPDCN cells; at 45.8 µM (top of the series) unless noted. A digest of the protocol:
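Gen2.2 cells, 500 per well in phenol red-free RPMI with 10% FBS, exposed to compounds 48 h at 37 C, 5% CO2; viability by CellTiter-Glo luminescence. Percent activity scaled to DMSO (100%) and 9.2 uM bortezomib final (0%).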

Assay [5] can be described thus: qHTS profiling of the MIPE4 collection as inhibitors of Plasmodium falciparum (HB3) proliferation (AID 743347).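 Note: plate controls were DMSO vehicle wells for no effect and artemisinin wells for full effect.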 Conditions: P. falciparum HB3 in erythrocytes, SYBR Green DNA, 72 h; at 28.5 µM unless noted. Put shortly: as §1
Assay [6] in a line: qHTS profiling for inhibitors of Plasmodium falciparum (3D7) proliferation (AID 743322).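 Note: infected erythrocytes exposed to compound for 72 h before lysis; 100% = DMSO vehicle wells and 0% = 0.29 µM artemisinin.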 To be noted: P. falciparum 3D7 proliferation; at 28.7 µM (top of the series). Put shortly:
as §1

Assay [7] can be described thus: qHTS profiling for inhibitors of Plasmodium falciparum (DD2) proliferation (AID 743323). To be noted: lower = more inhibition; at 28.7 µM (top of the series). A digest of the protocol:
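SYBR Green fluorescence (ex 485, em 535 nm) of lysed cultures gives parasite DNA content; wells normalized to artemisinin (0.29 uM) and DMSO controls. Infected red cells: 0.3% parasitemia, 2.5% hematocrit, 72 h, 37 C.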

Each structure is given as a SMILES string.

In assay [1], `C[C@@H](NCCCc1cccc(C(F)(F)F)c1)c1cccc2ccccc12` had a parasite growth, % of DMSO control of 16.2%. Besides, the parasite growth remaining, % of DMSO control (lower = more inhibition) in assay [2] is 18.5%. Moreover, the parasite growth, % of control (lower = inhibition) in assay [3] was determined as 10.9%. In assay [4], the cell viability, % of control (lower = more cytotoxic) amounted to 264%.
Take `CC(C)NCC(O)c1ccc(NS(C)(=O)=O)cc1` (stereo unspecified): in assay [1], the parasite growth, % of DMSO control came out at 44.4%. The parasite growth remaining, % of DMSO control (lower = more inhibition) in assay [2] was 94.6%. Moreover, in assay [3], the parasite growth, % of control (lower = inhibition) is 30.5%. The cell viability, % of control (lower = more cytotoxic) in assay [4] stood at 203%.
As for `Cc1ccc(S(=O)(=O)N[C@@H](Cc2ccccc2)C(=O)CCl)cc1`, the parasite growth, % of DMSO control in assay [1] was found to be 90.3%. Further, the parasite growth remaining, % of DMSO control (lower = more inhibition) in assay [2] was 91.3%. The parasite growth, % of control (lower = inhibition) in assay [3] came out at 79.2%. Besides, the growth, % of control in assay [5] came out at 84.3%. The cell viability, % of control (lower = more cytotoxic) in assay [4] was found to be 4.27%.
As to `Cc1cccc(N(C)C(=S)Oc2ccc3ccccc3c2)c1`, the parasite growth, % of DMSO control in assay [1] amounted to 51.5%. Also, the parasite growth remaining, % of DMSO control (lower = more inhibition) in assay [2] was found to be 84.1%. Also, the parasite growth, % of control (lower = inhibition) in assay [3] was 51.6%. Besides, the cell viability, % of control (lower = more cytotoxic) in assay [4] stood at 227%.
In the case of `CCC(=O)O[C@]1(C(=O)SCF)[C@H](C)C[C@H]2[C@@H]3C[C@H](F)C4=CC(=O)C=C[C@]4(C)[C@@]3(F)[C@@H](O)C[C@@]21C`, the parasite growth, % of DMSO control in assay [1] was determined as 47.5%. The parasite growth remaining, % of DMSO control (lower = more inhibition) in assay [2] came out at 86.3%. For the same compound, the parasite growth, % of control (lower = inhibition) in assay [3] is 44.9%. Also, in assay [5], the growth, % of control worked out at 87.8%. In addition, the cell viability, % of control (lower = more cytotoxic) in assay [4] is 84.3%.
For `CCc1c2c(nc3ccc(OC(=O)N4CCC(N5CCCCC5)CC4)cc13)-c1cc3c(c(=O)n1C2)COC(=O)[C@]3(O)CC`, the parasite growth, % of DMSO control in assay [1] worked out at 66.3%. The parasite growth remaining, % of DMSO control (lower = more inhibition) in assay [2] stood at 59.3%. For the same compound, the parasite growth, % of control (lower = inhibition) in assay [3] is 67.7%. The cell viability, % of control (lower = more cytotoxic) in assay [4] was 21.9%.
For the compound `COc1ccc(C(=O)CC(=O)c2ccc(C(C)(C)C)cc2)cc1`, in assay [1], the parasite growth, % of DMSO control was 9.04%. The parasite growth remaining, % of DMSO control (lower = more inhibition) in assay [2] was 88.2%. Further, the parasite growth, % of control (lower = inhibition) in assay [3] turned out to be 6.24%. In assay [5], this compound gave a growth, % of control of 2.68%. Also, the cell viability, % of control (lower = more cytotoxic) in assay [4] was 5.71%.
`COc1ncnc(NS(=O)(=O)c2ccc(N)cc2)c1OC` yielded a remaining parasite growth % (stronger effect = lower value) in assay [6] of 82.4%. In assay [7], this compound showed an activity, percent of control of 85.3%. Further, the parasite growth, % of DMSO control in assay [1] worked out at 170%. Moreover, in assay [2], the parasite growth remaining, % of DMSO control (lower = more inhibition) was 105%. Moreover, in assay [3], the parasite growth, % of control (lower = inhibition) came to 99.5%. In assay [5], this compound yielded a growth, % of control of 747%. Also, the cell viability, % of control (lower = more cytotoxic) in assay [4] came out at 106%.
`COc1ccc(-c2ccc3cc(C(=O)O)ccc3c2)cc1C12CC3CC(CC(C3)C1)C2`: the parasite growth, % of DMSO control in assay [1] was determined as 66.2%. The parasite growth remaining, % of DMSO control (lower = more inhibition) in assay [2] amounted to 98.8%. Moreover, the parasite growth, % of control (lower = inhibition) in assay [3] amounted to 58.3%. The cell viability, % of control (lower = more cytotoxic) in assay [4] was 521%.
For the compound `CC(C)(Sc1cc(C(C)(C)C)c(O)c(C(C)(C)C)c1)Sc1cc(C(C)(C)C)c(O)c(C(C)(C)C)c1`, the parasite growth, % of DMSO control in assay [1] amounted to 23.4%. The parasite growth remaining, % of DMSO control (lower = more inhibition) in assay [2] was found to be 26.6%. In assay [3], the parasite growth, % of control (lower = inhibition) is 24.6%. Also, the growth, % of control in assay [5] is 19.1%. Also, in assay [4], the cell viability, % of control (lower = more cytotoxic) came to 48.3%.
For `CCn1cc(C(=O)O)c(=O)c2cc(F)c(N3CCN(C)CC3)cc21`, the parasite growth, % of DMSO control in assay [1] worked out at 206%. Also, the parasite growth remaining, % of DMSO control (lower = more inhibition) in assay [2] amounted to 70.5%. Also, in assay [3], the parasite growth, % of control (lower = inhibition) was found to be 52.8%. Moreover, in assay [4], the cell viability, % of control (lower = more cytotoxic) is 85.7%.
`CC(C)C1CCC(C(=O)N[C@H](Cc2ccccc2)C(=O)O)CC1` (stereo partly specified) had a parasite growth, % of DMSO control in assay [1] of 87.2%. The parasite growth remaining, % of DMSO control (lower = more inhibition) in assay [2] was determined as 118%. Also, the parasite growth, % of control (lower = inhibition) in assay [3] came to 109%. Besides, in assay [5], the growth, % of control stood at 85.4%. Further, in assay [4], the cell viability, % of control (lower = more cytotoxic) stood at 139%.
In turn, `CCOC(=O)[C@H](CCc1ccccc1)N[C@H]1CS[C@H](c2cccs2)CN(CC(=O)O)C1=O` gave a parasite growth, % of DMSO control in assay [1] of 5.73%. Also, the parasite growth remaining, % of DMSO control (lower = more inhibition) in assay [2] worked out at 58.9%. For the same compound, the parasite growth, % of control (lower = inhibition) in assay [3] came to 6.49%. The cell viability, % of control (lower = more cytotoxic) in assay [4] is 189%.
`CCOc1cc(N)c(Cl)cc1C(=O)NCC1CN(Cc2ccc(F)cc2)CCO1` (stereo unspecified): the parasite growth, % of DMSO control in assay [1] was found to be 105%. Also, the parasite growth remaining, % of DMSO control (lower = more inhibition) in assay [2] came to 101%. For the same compound, the parasite growth, % of control (lower = inhibition) in assay [3] is 178%. Besides, the cell viability, % of control (lower = more cytotoxic) in assay [4] amounted to 376%.
Take `CCOCC(O)COc1ccc(NC(=O)CC[S+](C)C)cc1` (stereo unspecified): in assay [1], the parasite growth, % of DMSO control is 84%. Also, the parasite growth remaining, % of DMSO control (lower = more inhibition) in assay [2] worked out at 103%. Also, the parasite growth, % of control (lower = inhibition) in assay [3] stood at 97.7%. This compound also had a growth, % of control in assay [5] of 99.4%. Besides, the cell viability, % of control (lower = more cytotoxic) in assay [4] is 120%.
The compound `CC(C)(C)NC(=O)[C@H]1CC[C@H]2[C@@H]3CC[C@H]4NC(=O)C=C[C@]4(C)[C@H]3CC[C@]12C` returned a parasite growth, % of DMSO control in assay [1] of 60.2%. Also, in assay [2], the parasite growth remaining, % of DMSO control (lower = more inhibition) stood at 91.7%. In addition, the parasite growth, % of control (lower = inhibition) in assay [3] was 53%. In assay [4], the cell viability, % of control (lower = more cytotoxic) amounted to 25.5%.
The corresponding values for `Nc1nc(N)nc(-c2cc(Cl)ccc2Cl)n1` are 83.2%, 88.9%, 128% and 126%.
The corresponding values for `C[C@@H]1C[C@H]2[C@@H]3CCC4=CC(=O)C=C[C@]4(C)[C@@]3(Cl)[C@@H](O)C[C@]2(C)[C@@]1(OC(=O)c1ccco1)C(=O)CCl` are 5.2%, 7.88%, 10.6% and 4.47%.
